Here are results for 23 sequences from the supplement of paper PMC12645437, “Orthogonal IMiD-Degron Pairs Induce Selective Protein Degradation in Cells” (ACS Chemical Biology, 2025).

In all, about 8,300 sequences were measured (“log2 fold change of degron read counts, EGFP-low vs EGFP+ sorted cells (limma voom), compound-induced degradation”: median about -1.1, highest 2% from about 3.2 on). The list comes from a sample in which the highest values are over-represented; it also holds similar and randomly drawn sequences.

This assay addresses T1, CRBN, Q96SW2.
T1 chain: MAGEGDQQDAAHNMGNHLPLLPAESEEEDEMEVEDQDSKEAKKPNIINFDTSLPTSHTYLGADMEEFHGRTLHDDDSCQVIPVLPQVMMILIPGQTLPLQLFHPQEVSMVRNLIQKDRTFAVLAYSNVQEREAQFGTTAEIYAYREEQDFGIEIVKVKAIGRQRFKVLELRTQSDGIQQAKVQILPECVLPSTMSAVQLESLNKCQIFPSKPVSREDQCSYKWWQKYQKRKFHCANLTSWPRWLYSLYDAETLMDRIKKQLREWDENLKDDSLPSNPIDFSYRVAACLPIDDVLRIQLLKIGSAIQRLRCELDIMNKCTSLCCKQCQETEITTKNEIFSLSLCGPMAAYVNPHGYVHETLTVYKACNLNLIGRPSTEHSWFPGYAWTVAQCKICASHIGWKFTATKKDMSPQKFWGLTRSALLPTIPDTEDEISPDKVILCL
The assay can be described thus: log2 fold change of degron read counts, EGFP-low vs EGFP+ sorted cells (limma voom), compound-induced degradation; higher = more compound-induced degradation of the degron-EGFP fusion; degrons are variants of IKZF1/3 zinc finger 2; compound dose not given here. Particulars: Jurkat, 18 h. How it is done: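 Pooled library of 8380 IKZF3 ZF2 degron mutants (positions 146-167 varied within the IKZF3 130-189 degron; only the varied core is printed, flanks not printed) fused to EGFP with IRES-mCherry, lentivirally expressed in Jurkat cells. mCherry+ cells were treated with one IMiD compound for 18 h (dose not stated) and FACS-sorted into EGFP-low and EGFP+ populations. Degron sequences were counted by NGS, and log2FC (EGFP-low vs EGFP+) was estimated by limma voom over 3 biological replicates.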

Setting [1] is: compound: compound 19 (5-tert-butyl-thalidomide).
Setting [2] is: compound: compound 22 (5-morpholino-thalidomide).
The mark [3] stands for this setting: compound: compound 33 (diphenyl IMiD analogue).
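Note: pooled lentiviral library of zinc finger degron-EGFP fusions in mCherry-positive Jurkat cells, FACS-sorted after compound exposure, with degron abundance counted by next-generation sequencing.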

Consider FVCPVCGAMFTQKGNLLRHIKL [46F_47V_49P_50V_52G_53A_54M_55F_67L_, Q9UKT9], for which the “log2 fold change of degron read counts” value under setting [1] was -0.83, the “log2 fold change of degron read counts” value under setting [2] was determined as 1.28, the “log2 fold change of degron read counts” value under setting [3] worked out at 1.78 and the “log2 fold change of degron read counts” value (compound: thalidomide) is 1.71.

Take FSCPVCGAMFTQKGNLLRHIKL [46F_47S_49P_50V_52G_53A_54M_55F_67L_, Q9UKT9]: the “log2 fold change of degron read counts” value under setting [1] is 1.68, the “log2 fold change of degron read counts” value under setting [2] was 0.847, the “log2 fold change of degron read counts” value under setting [3] was 1.55 and the “log2 fold change of degron read counts” value (compound: thalidomide) was determined as 0.449.

For the sequence FQCPVCGAMFTQKGNLLRHIKL [46F_47Q_49P_50V_52G_53A_54M_55F_67L_, Q9UKT9], the “log2 fold change of degron read counts” value was -0.606 under setting [1], 2.26 under setting [2], 2.34 under setting [3] and 3.58 (compound: thalidomide).

In the case of FGCPVCGAMFTQKGNLLRHIKL [46F_47G_49P_50V_52G_53A_54M_55F_67L_, Q9UKT9], the “log2 fold change of degron read counts” value worked out at 3.86 under setting [1], 2.08 under setting [2], 2.22 under setting [3] and 0.29 (compound: thalidomide).

Consider FACPVCGAMFTQKGNLLRHIKL [46F_47A_49P_50V_52G_53A_54M_55F_67L_, Q9UKT9], for which the “log2 fold change of degron read counts” value runs as follows: under setting [1], 2.83; under setting [2], 0.812; under setting [3], 0.601; (compound: thalidomide) -0.0754.

Regarding FNCPVCGAMFTQKGNLLRHIKL [46F_47N_49P_50V_52G_53A_54M_55F_67L_, Q9UKT9], the “log2 fold change of degron read counts” value by setting is: under setting [1], 0.95; under setting [2], -0.0712; under setting [3], 0.173; (compound: thalidomide) 0.109.

As for LHCNQCGFRCTQKGNLLRHIKL [46L_47H_49N_50Q_52G_53F_54R_55C_67L_, Q9UKT9], the “log2 fold change of degron read counts” value was -1.15 under setting [1], -1.7 under setting [2], -1.52 under setting [3] and -1.61 (compound: thalidomide).

For FRCPICGHQFTQKGNLLRHIKL [46F_47R_49P_50I_52G_53H_54Q_55F_67L_, Q9UKT9], the “log2 fold change of degron read counts” value was -2.97 under setting [1], -2.88 under setting [2], -2.09 under setting [3] and -1.65 (compound: thalidomide).

Turning to FNCEICGRGFTQKGNLLRHIKL [46F_47N_49E_50I_52G_53R_54G_55F_67L_, Q9UKT9], the “log2 fold change of degron read counts” value reads like this: under setting [1], -0.684; under setting [2], -2.34; under setting [3], -2.3; (compound: thalidomide) -2.43.

FICDVCGADFTQKGNLLRHIKL [46F_47I_49D_50V_52G_53A_54D_55F_67L_, Q9UKT9]: the “log2 fold change of degron read counts” value is -3.13 under setting [1], -2.03 under setting [2], -2.05 under setting [3] and -2.17 (compound: thalidomide).

Turning to FTCEICGRSFTQKGNLLRHIKL [46F_47T_49E_50I_52G_53R_54S_55F_67L_, Q9UKT9], the “log2 fold change of degron read counts” value is, setting by setting: under setting [1], -2.68; under setting [2], -1.98; under setting [3], -1.23; (compound: thalidomide) -0.866.

With FVCNICGAAFTQKGNLLRHIKL [46F_47V_49N_50I_52G_53A_54A_55F_67L_, Q9UKT9], the “log2 fold change of degron read counts” value was -0.113 under setting [1], 1.76 under setting [2], 1.87 under setting [3] and 2.31 (compound: thalidomide).

Turning to LVCNQCGFDCTQKGNLLRHIKL [46L_47V_49N_50Q_52G_53F_54D_55C_67L_, Q9UKT9], the “log2 fold change of degron read counts” value is, setting by setting: under setting [1], -2.99; under setting [2], -3.3; under setting [3], -2.89; (compound: thalidomide) -2.71.

With LTCNQCGFFCTQKGNLLRHIKL [46L_47T_49N_50Q_52G_53F_54F_55C_67L_, Q9UKT9], the “log2 fold change of degron read counts” value reads like this: under setting [1], -1.72; under setting [2], -1.87; under setting [3], -2.06; (compound: thalidomide) -1.27.

As for FQCPVCGAEFTQKGNLLRHIKL [46F_47Q_49P_50V_52G_53A_54E_55F_67L_, Q9UKT9], the “log2 fold change of degron read counts” value is, setting by setting: under setting [1], 0.475; under setting [2], 1.57; under setting [3], 2.3; (compound: thalidomide) 3.76.

Take FFCEVCGAEFTQKGNLLRHIKL [46F_47F_49E_50V_52G_53A_54E_55F_67L_, Q9UKT9]: the “log2 fold change of degron read counts” value by setting is: under setting [1], 3.01; under setting [2], 3.05; under setting [3], 0.82; (compound: thalidomide) 0.898.

As to FSCPVCGAEFTQKGNLLRHIKL [46F_47S_49P_50V_52G_53A_54E_55F_67L_, Q9UKT9], the “log2 fold change of degron read counts” value turned out to be 1.12 under setting [1], 0.204 under setting [2], 1.45 under setting [3] and 0.472 (compound: thalidomide).

As to FVCPVCGAEFTQKGNLLRHIKL [46F_47V_49P_50V_52G_53A_54E_55F_67L_, Q9UKT9], the “log2 fold change of degron read counts” value was -0.775 under setting [1], 1.8 under setting [2], 1.37 under setting [3] and 2.53 (compound: thalidomide).

Take FNCEVCGAEFTQKGNLLRHIKL [46F_47N_49E_50V_52G_53A_54E_55F_67L_, Q9UKT9]: the “log2 fold change of degron read counts” value runs as follows: under setting [1], 0.9; under setting [2], -1.18; under setting [3], -1.23; (compound: thalidomide) -0.895.

Consider FTCEVCGAEFTQKGNLLRHIKL [46F_47T_49E_50V_52G_53A_54E_55F_67L_, Q9UKT9], for which the “log2 fold change of degron read counts” value is -0.301 under setting [1], 1.19 under setting [2], 0.247 under setting [3] and 1.9 (compound: thalidomide).

Take FYCEVCGAEFTQKGNLLRHIKL [46F_47Y_49E_50V_52G_53A_54E_55F_67L_, Q9UKT9]: the “log2 fold change of degron read counts” value is, setting by setting: under setting [1], 3.4; under setting [2], 2.95; under setting [3], 2.08; (compound: thalidomide) 0.0761.

With FKCEVCGAEFTQKGNLLRHIKL [46F_47K_49E_50V_52G_53A_54E_55F_67L_, Q9UKT9], the “log2 fold change of degron read counts” value by setting is: under setting [1], -1.42; under setting [2], -2.94; under setting [3], -2.99; (compound: thalidomide) -1.02.

As to FQCEVCGAEFTQKGNLLRHIKL [46F_47Q_49E_50V_52G_53A_54E_55F_67L_, Q9UKT9], the “log2 fold change of degron read counts” value runs as follows: under setting [1], 0.65; under setting [2], 0.856; under setting [3], 1.61; (compound: thalidomide) 3.7.
